Source: PubChem
Most compounds without a hit are left out; they make up all but 8% or so of the library.
MARV entry inh: qHTS for Inhibitors of binding or entry into cells for Marburg Virus | Marburg virus pseudotype entry/binding inhibition, cell-based | 18,000 compounds, 6.5% hits | Potency, µM (series often up to 49.2 µM), inactives show top-dose activity change, negative = inhibition, most hits filed as inhibitors
Lassa entry: qHTS for Inhibitors of binding or entry into cells for Lassa Virus | Lassa virus pseudotyped entry inhibition, cell-based qHTS | Potency, µM (top dose mostly 49.2 µM), inactives show top-dose activity change, negative = inhibition, hits mostly inhibitors | 18,000 compounds, 4.1% hits | AID 720533, 2013
* = called active by the depositor; u = inconclusive; x = not tested or not shown; + = active, no number; ! = repeats disagree; [ ] = another dose, or the depositor's remark. Calls follow the shape of the full dose curve; tested in HEK293 cells. % is scaled to controls: 0 for no effect and ±100 for the full control effect; potency is read from the fitted curve at half-maximal effect.

SMILES	MARV entry inh	Lassa entry
Oc1ccc(Cl)cc1Cc1ccccc1	-16.1%[107 µM]	25.1µM*
CCCCC(C)/C=C(C)/C=C(\C)C(=O)NC1=CC(O)(/C=C/C=C/C=C/C(=O)NC2=C(O)CCC2=O)C2OC2C1=O (configuration not stated)	3.16µM*	7.08µM*
COc1cc(Nc2c(C#N)cnc3cc(OCCCN4CCN(C)CC4)c(OC)cc23)c(Cl)cc1Cl	7.08µM*	u
COc1ccc2[nH]c(C(=O)c3ccccc3)cc2c1	3.16µM*	-8.9%
Oc1cc(-c2nc3ccccc3s2)cc2c1OCCN(Cc1cccn1-c1nccs1)C2	-8.6%	-23.4%
C[C@@H]1COc2cc(F)ccc2S(=O)(=O)N1	27.7%	8.3%
C[N+](C)(C)CCCCCC[N+](C)(C)C	10.3%	9.9%
CCCC[C@@H]1CN2[C@@H](CC[C@H](C)[C@@H]2c2ccc(Br)cc2)C(=O)O1	5.3%[8.59 µM]	4.8%[8.59 µM]
COc1ccc(-c2cc3c(N)ncnc3o2)cc1	91.1%	55.1%
CON=C1C[C@]2(C[C@@H]3C[C@@H](C/C=C(\C)C[C@@H](C)/C=C/C=C4\CO[C@@H]5[C@H](O)C(C)=C[C@@H](C(=O)O3)[C@]45O)O2)O[C@H](/C(C)=C/C(C)C)[C@H]1C	28.2µM*	31.6µM*
CCCCCC(=O)N1C[C@@H](n2cc(COC(=O)c3ccccc3)nn2)[C@H](O)C[C@H]1c1ccc(Cl)cc1	u	12.8%
O=c1[nH]cnc2c1ncn2[C@@H]1O[C@H](CO)[C@@H](O)[C@H]1O	9.6%	3.5%
COC[C@@H]1CCCN1[C@@H]1C[S+](=O)([O-])N[C@@H]1COCc1ccccc1	25.4%	-6.8%
C=CCN1Cc2ccccc2Oc2ccc(Cl)cc2S1(=O)=O	9.5%	42.1%
CC(C)[C@H](NC(=O)OCc1ccccc1)C(=O)N[C@H](C=O)Cc1ccccc1	u	-5.2%
Cc1ccc(S(=O)(=O)NC(=O)N[C@@H](C)Cc2ccccc2)cc1	-3.5%	-11.4%
CCCCC[C@@H](O)C1C(=O)OC(C)[C@H](O)/C=C/C=C/C=C/C=C/C=C(\C)C(O)C(O)C(O)C[C@H](O)C[C@H](O)C[C@H](O)C[C@H](O)C[C@@H]1O (some centres not stated)	15.8µM*!	-5.2%
C[C@H]1CC[C@@H]2[C@@H](C)[C@H]3[C@H](C[C@H]4[C@@H]5CC=C6CC(O[C@@H]7O[C@H](CO)[C@H](O)[C@H](O[C@@H]8O[C@H](CO)[C@@H](O)[C@H](O)[C@H]8O)[C@H]7O[C@H]7O[C@@H](C)[C@H](O)[C@@H](O)[C@H]7O)CC[C@]6(C)[C@H]5CC[C@]34C)N2C1 (some centres not stated)	15.8µM*	31.6µM*
COc1cccc([C@@H]2Oc3ccc(Br)cc3C(=O)[C@@H]2OC(=O)N[C@H]2CCCc3ccccc32)c1	-11.4%[8.59 µM]	-10.2%[8.59 µM]
COc1ccc2c(c1)O[C@@H](c1ccc3c(c1)OCO3)[C@H](OC(=O)NS(=O)(=O)c1ccc(F)cc1)C2=O	19.0%	-0.1%
COc1cc2c(cc1OC)[C@@H]1O[C@](CCCCN3C(=O)c4ccccc4C3=O)(C2)OC2=C1C(=O)CCC2	-17.1%[8.59 µM]	x
CCC1(C2CCN(Cc3ccccc3Cl)CC2)NC(=O)N(CC2COc3ccccc3O2)C1=O (configuration not stated)	u	-8.9%
CCCCc1oc2ccc(NS(C)(=O)=O)cc2c1C(=O)c1ccc(OCCCN(CCCC)CCCC)cc1	6.31µM*	12.6µM*
COc1cccc2c1CCCC2CCCN1CCN(C2CCCCC2)CC1 (configuration not stated)	12.6µM*	22.4µM*!
O=C1C(=O)c2ncccc2-c2cccnc21	u	2.51µM*
SMILES	MARV entry inh	Lassa entry
C[C@H]1CCCC(=O)N[C@@H](c2ccccc2)[C@@H](C)CCCC(=O)N[C@@H]1c1ccccc1	28.8%[8.59 µM]	16.7%[8.59 µM]
Cc1ccc2c(c1)C1(CCN(CCc3nc(-c4ccccc4)oc3C)CC1)OC(=O)N2	u	12.6µM*
O=C1[C@@H]2[C@@H](C(=O)N1CC(O)COCc1ccccc1)[C@H]1C=C[C@@H]2C1 (some centres not stated)	7.0%	-22.1%
CCN(CC)CCCC(C)Nc1c2ccc(Cl)cc2nc2ccc(OC)cc12 (configuration not stated)	1.12µM*	u
COC(=O)C1=C(C)NC(C)=C(C(=O)OCCN2CCN(C(c3ccccc3)c3ccccc3)CC2)C1c1cccc([N+](=O)[O-])c1 (configuration not stated)	12.6µM*	22.4µM*
C/C=C1\NC(=O)[C@H]2CSSCC/C=C/[C@H](CC(=O)N[C@H](C(C)C)C(=O)N2)OC(=O)C(C(C)C)NC1=O (some centres not stated)	1.12µM*	3.16µM*
COc1ccc2c3c(c(=O)oc2c1)[C@H]1O[C@](c2ccsc2)(Cc2cc(C#N)ccc21)O3	-13.9%[8.59 µM]	-8.2%[8.59 µM]
O=C(OCc1cn([C@H]2CN(C(=O)C3CCCCC3)[C@@H](c3ccccc3)C[C@H]2O)nn1)c1ccccc1	u	-28.1%
O=C(c1ccc(Cn2cnnn2)cc1)N1CCOc2ccc(C(O)C3CCCCC3)cc2C1 (configuration not stated)	-25.4%	u
Oc1ccc(Cl)c2cccnc12	12.7%	-0.9%
COc1ccccc1N1CCN(CCCCN2C(=O)CCC2=O)CC1	-4.7%	2.2%
COc1cc(OC)c2c(-c3cccc(/C=C/c4ccc(F)cc4)c3)cc(=O)oc2c1	19.6%	2.9%
CC(=O)O[C@H]1C[C@@H]2CC[C@@H]3[C@H](CC[C@@]4(C)[C@H]3C[C@H]([N+]3(C)CCCCC3)[C@@H]4OC(C)=O)[C@@]2(C)C[C@@H]1N1CCCCC1	26.2%	2.1%
C=CCOP1(=O)O[C@H](CC=C)C[C@H](CC=C)O1 (some centres not stated)	u	38.5%
O=C(O)/C=C\C(=O)O	-13.5%	-3.7%
COc1cc2c(cc1Nc1nc(Nc3ccsc3C(N)=O)c3cc[nH]c3n1)N(C(=O)CN(C)C)CCC2	1.58µM*	x
CCN(CC)CCCCCCCCOC(=O)c1cc(OC)c(OC)c(OC)c1	12.6µM*	25.1µM*
CN1CCN(C2=Nc3ccccc3Oc3ccc(Cl)cc32)CC1	u	-6.3%[17.8 µM]
CCN(CC)CCOC(=O)c1ccc(N)cc1	-12.0%	5.9%
COc1ccc(-c2oc3ncnc(N)c3c2-c2ccc(NC(=O)Nc3cc(C(F)(F)F)ccc3F)cc2)cc1	12.5µM*	x
C[C@H]1CCC/C=C/[C@@H]2C[C@H](O)C[C@H]2[C@H](O)/C=C/C(=O)O1	1.12µM*	1.12µM*
COC(=O)[C@H](C(C)C)N(Cc1cc(OC)cc(OC)c1)S(=O)(=O)CCl	-23.3%	x
Cc1ccc2c(-c3ccnc(Nc4ccc5c(c4)OCCO5)n3)c(-c3ccc(C(F)(F)F)cc3)nn2n1	15.8µM*	x
CCN1C(=NCc2ccc3c(c2)OCO3)NC(c2ccccc2)C(C(=O)OC)=C1C (configuration not stated)	-18.1%[8.59 µM]	-3.6%[8.59 µM]
CN(C)Cc1ccccc1-c1ccc2ncnc(NCc3ccccc3)c2c1	u	0.3%
CCC(=O)OC1(c2ccccc2)CCN(C)CC1	-15.3%[107 µM]	-5.9%[107 µM]
CC(CN(C)C)CN1c2ccccc2S(=O)(=O)c2ccccc21 (configuration not stated)	u	-5.4%
O=C1NCC2(CCN(CCc3ccccc3)CC2)O1	-10.1%	-8.2%
Nc1nc(N)c(N=O)c(OCC2CCCCC2)n1	11.2µM*	-4.5%
O=C1c2ccccc2C(=O)c2ccccc21	4.7%	5.8%
